Source: PubChem (National Center for Advancing Translational Sciences (NCATS))
An excerpt weighted towards active compounds, which were near 2.8% of everything screened.
GLS inh: qHTS for Inhibitors of Glutaminase (GLS) | Glutaminase kidney isoform, mitochondrial (Homo sapiens), O94925 | GLS enzymatic activity, qHTS titration | Potency, µM (series often up to 45.5 µM), without a hit: at the highest dose activity change, negative = inhibition, usual class: inhibitors | actives 0.21% (n = 410,000) | AID 624170, 2012; also: potency is read from the fitted curve at half-maximal effect; % is scaled to controls: 0 for no effect and ±100 for the full control effect
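Human kidney-isoform GLS in 45 mM KH2PO4 pH 8.2, 0.02% Tween-20, with compound, started with 1mM L-Glutamine (added stock). Glutamate oxidase/HRP/Amplex red coupled fluorescence read at start and after 30 min at RT.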
KCNH2 3.1 inh: qHTS for Inhibitors of KCHN2 3.1: Mutant qHTS; U2OS KCNH2 3.1, thallium flux FluxOr; hits give low values; activity change, % (tested at about 1.8 µM); actives 0.95% (n = 340,000); AID 720553, 2013;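 active = maximum activity change below -70%; inconclusive = maximum activity change from -70% to -50%; inactive = maximum activity change above -50%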;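 also: thallium influx rate constant from kinetic fluorescence after stimulation buffer; % is scaled to controls: 0 for no effect and ±100 for the full control effect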
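Normalized rate constant (relative to positive and negative DMSO controls) derived from a 2 min kinetic fluorescence read after stimulation; U2OS cells expressing the 3.1 isoform via virus at 1.77 x 10^8 /mL.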
GLP-1R inv ag: qHTS of GLP-1 Receptor Inverse Agonists (Inhibition Mode); Glucagon-like peptide 1 receptor (Homo sapiens), P43220; HEK293 GLP-1R CRE-luciferase, luminescence, 24 h; GLP-1R form is constitutively active; Potency, µM (highest dose often 38.3 µM), inactives show at the top dose activity change, negative = inhibition, actives largely listed as inhibitors; actives 1.6% (n = 410,000); also: potency is read from the fitted curve at half-maximal effect; % is scaled to controls: 0 for no effect and ±100 for the full control effect; nearly all actives have a fitted effect of over 55% in size
Target sequence (P43220 whole entry, looked up): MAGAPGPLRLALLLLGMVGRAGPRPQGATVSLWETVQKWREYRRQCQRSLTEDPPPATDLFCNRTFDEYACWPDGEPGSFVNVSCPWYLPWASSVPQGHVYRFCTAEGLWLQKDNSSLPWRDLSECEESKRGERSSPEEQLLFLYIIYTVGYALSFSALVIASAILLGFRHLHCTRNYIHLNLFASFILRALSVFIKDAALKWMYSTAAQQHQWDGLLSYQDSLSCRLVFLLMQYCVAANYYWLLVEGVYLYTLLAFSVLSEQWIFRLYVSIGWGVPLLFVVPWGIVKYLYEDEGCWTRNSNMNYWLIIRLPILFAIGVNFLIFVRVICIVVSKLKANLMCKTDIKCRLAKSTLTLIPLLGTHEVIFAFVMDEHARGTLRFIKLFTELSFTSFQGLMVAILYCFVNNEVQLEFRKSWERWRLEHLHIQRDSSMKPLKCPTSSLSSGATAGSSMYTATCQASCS
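Stable HEK293 clone (constitutively active GLP-1R + cAMP-response luciferase); 200 cells/uL plated, 12 h pre-culture, compound 24 hr, 37 deg C/5% CO2; detection reagent 12 min RT; luminescence.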
GLP-1R agonist: qHTS of GLP-1 Receptor Agonists. Glucagon-like peptide 1 receptor (Homo sapiens), P43220. HEK293 GLP-1R CRE-luciferase, luminescence, 4-6 h; cells express a hypersensitive GLP-1R form. Potency, µM (series often up to 45.6 µM), for the others: at the top dose activation, hits mostly activators. actives 0.007% (n = 380,000). AID 624172, 2012; also: potency is read from the fitted curve at half-maximal effect; % of control where 0% means no effect
HEK293 tox: qHTS of GLP-1 Receptor Inverse Agonists: Cytotox Screen. HEK293 cAMP-luciferase reporter cells, luminescence, 24 h. Potency, µM (highest dose often 38.3 µM), inactives show top-dose activity change, negative = inhibition, hits mostly inhibitors. actives 0.13% (n = 410,000);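 also: loss of luciferase light is scored as toxicity; potency is read from the fitted curve at half-maximal effect; % is scaled to controls: 0 for no effect and ±100 for the full control effect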
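Here, cytotoxicity is scored as loss of luminescence. The MLSMR collection was tested on cells seeded in medium containing 10% Nu serum, with a 24 hr compound exposure preceded by 12 hours of culture.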
KCNH2 WT inh: qHTS for Inhibitors of KCHN2 3.1: Wildtype qHTS | activity change, % at 1.84 µM | Voltage-gated inwardly rectifying potassium channel KCNH2 (Homo sapiens), Q12809 | U2OS, BacMam KCNH2, thallium flux FluxOr; hits give low values | actives 0.37% (n = 340,000) | AID 720551, 2013;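 active = maximum activity change below -70%; inconclusive = maximum activity change between -70% and -50%; inactive = maximum activity change above -50%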; also: % is scaled to controls: 0 for no effect and ±100 for the full control effect
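U2OS cells were transduced with wild-type KCNH2 virus (2.03 x 10^8 / mL) for 4 h at room temperature, then cultured overnight at 37 C. Thallium flux was read with FluxOr dye. Rate constants were normalized to DMSO controls.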
Numbers without * were called inactive. Unless noted, calls follow the shape of the dose curve; as a rule, active = well fitted curve in the direction sought with a large enough effect; inconclusive = small, poorly fitted or top-dose-only effect, or another doubt; inactive = no such curve, though single readings can be large; an effect the other way counts as inactive or inconclusive.

COc1ccc(N2CCN(CC(=O)Nc3ccc(C)cc3)CC2)cc1 was read as GLS inh 37%, KCNH2 3.1 inh -6, GLP-1R inv ag inconclusive, GLP-1R agonist 9%, HEK293 tox 0% and KCNH2 WT inh -14.
For CCOc1ccc(C2c3[nH]c4ccccc4c3CCN2C(=O)CSc2ccccc2)cc1 (centres undefined) the results were GLS inh -2%, GLP-1R inv ag 5µM* and HEK293 tox 3%.
`CC(=O)Nc1ccc(NC(=S)NC(=O)c2ccc(-c3ccccc3)cc2)cc1` gave GLS inh 6%, KCNH2 3.1 inh -28, GLP-1R inv ag 13%, GLP-1R agonist 3%, HEK293 tox 5% and KCNH2 WT inh 1.
For Cc1ccc(-n2nc3c(=O)n(CCCC(=O)NCc4cccc(Cl)c4)nc(C)c3c2C)cc1 the results were GLS inh -3%, KCNH2 3.1 inh -15, GLP-1R inv ag 11µM*, GLP-1R agonist 9%, HEK293 tox 5% and KCNH2 WT inh -2.
Screening COc1ccc(C(=O)CCN2CCN(c3ccc(OC)cc3)CC2)cc1 returned GLS inh -5%, KCNH2 3.1 inh -71*, GLP-1R inv ag inconclusive, GLP-1R agonist 1%, HEK293 tox inconclusive and KCNH2 WT inh 15.
C[C@H]1C[C@@H]2[C@H]([C@@H](O)C[C@@]3(C)[C@H]2CC[C@]3(O)C(=O)COC(=O)CCC(=O)O)[C@@]2(C)C=CC(=O)C=C12 was read as GLS inh -1% and GLP-1R agonist 24%.
Screening CCCC(=O)N1CCN(c2ccc(NC(=O)c3cc4ccccc4o3)cc2Cl)CC1 returned GLS inh -5%, KCNH2 3.1 inh -90*, GLP-1R inv ag inconclusive, GLP-1R agonist -35%, HEK293 tox inconclusive and KCNH2 WT inh inconclusive.
For Cc1cccc(C)c1NC(=O)CNC(=O)Cc1c[nH]c2ccccc12 the results were GLS inh -4%, KCNH2 3.1 inh 5, GLP-1R inv ag -21%, GLP-1R agonist 3%, HEK293 tox -3% and KCNH2 WT inh -106*.
`CCCCCCCCCCCCCCCC(=O)O[C@H]1[C@@H](O)[C@@H](O)[C@@H]([C@H](NC(=O)[C@@H]2C[C@@H](CCC)CN2C)[C@H](C)Cl)O[C@@H]1SC` gave GLS inh -12% and GLP-1R agonist -1%.
Screening Cn1nc(C(C)(C)C)cc1NC(=O)C1(C)CCN1C(=O)CC(c1ccccc1)c1ccccc1 (centres undefined) returned GLS inh -1%, GLP-1R inv ag -27%, GLP-1R agonist 10% and HEK293 tox -11%.
`CCc1ccc(NC(=O)CN2CCCN(S(=O)(=O)c3ccc(F)cc3)CC2)cc1` gave GLS inh -8%, KCNH2 3.1 inh -19, GLP-1R inv ag 5µM*, GLP-1R agonist 5%, HEK293 tox 8% and KCNH2 WT inh 9.
For COc1ccc(CCNCc2c(C(=O)O)c(C)n(Cc3ccccc3C)c2C)c(OC)c1 the results were GLS inh -6%, GLP-1R inv ag -1% and HEK293 tox -1%.
For O=C1c2cccc3c([N+](=O)[O-])ccc(c23)C(=O)N1O the results were GLS inh -27%, KCNH2 3.1 inh -30, GLP-1R inv ag -8%, GLP-1R agonist -4%, HEK293 tox 3% and KCNH2 WT inh -197*.
Screening COC(=O)c1c(NC(=O)C2COc3ccccc3O2)sc2c1CCN(C(=O)OC)C2 (centres undefined) returned GLS inh 1%, KCNH2 3.1 inh 2, GLP-1R inv ag 5%, GLP-1R agonist 11%, HEK293 tox 10% and KCNH2 WT inh 9.
Screening Cc1cc(OCC(=O)NC2CC(C)(C)NC(C)(C)C2)c(C)cc1Br returned GLS inh -3%, GLP-1R inv ag 4.5µM*, GLP-1R agonist 0%, HEK293 tox 12% and KCNH2 WT inh -3.
For O=C(CSCc1ccccc1Cl)N1CCN(c2ccc(F)cc2)CC1 the results were GLS inh 5%, GLP-1R inv ag inconclusive and HEK293 tox -2%.
For CCOC(=O)c1cc2c(ccn2C)n1Cc1ccc(Cl)cc1 the results were GLS inh 6%, KCNH2 3.1 inh 14, GLP-1R inv ag inconclusive, GLP-1R agonist 1% and HEK293 tox 0%.
Cn1c(N=Nc2ccccc2)nc2ccccc21 was read as GLS inh 4%, KCNH2 3.1 inh -17, GLP-1R inv ag 4.5µM*, GLP-1R agonist -20%, HEK293 tox 10µM* and KCNH2 WT inh 2.
For CCn1c(SCC(=O)Nc2ccc(N(C)C)cc2)nnc1-c1ccco1 the results were GLS inh 8%, KCNH2 3.1 inh -9, GLP-1R inv ag -18%, GLP-1R agonist 1%, HEK293 tox -16% and KCNH2 WT inh -2.
NC(=S)N=Nc1c(O)n(CCCl)c2ccc(Cl)cc12 was read as GLS inh -6%, KCNH2 3.1 inh -6, GLP-1R inv ag inconclusive, GLP-1R agonist 26%, HEK293 tox 1.3µM* and KCNH2 WT inh -3.
For CCOc1ccc(N2CC(C(=O)Nc3ccc(N4CCOCC4)cc3)CC2=O)cc1 (centres undefined) the results were GLS inh 18%, KCNH2 3.1 inh 14, GLP-1R inv ag -3%, GLP-1R agonist 2%, HEK293 tox 0% and KCNH2 WT inh -104*.
`COc1ccc(C(=O)c2c3ccc(C(F)(F)F)cc3[n+]([O-])n2CCCC(N)=O)cc1` gave GLS inh 4%, KCNH2 3.1 inh -8, GLP-1R inv ag -1%, GLP-1R agonist 11%, HEK293 tox inconclusive and KCNH2 WT inh 23.
For CN(Cc1nc2ccccc2c(=O)[nH]1)Cc1nc2ccsc2c(=O)[nH]1 the results were GLS inh -1%, KCNH2 3.1 inh 1, GLP-1R inv ag -18%, GLP-1R agonist 6%, HEK293 tox 13µM* and KCNH2 WT inh -8.
Screening Cc1ccc(NC(=O)Cn2cc3c(n2)CCCCC3)cc1 returned GLS inh -13%, GLP-1R inv ag -5% and HEK293 tox -1%.
